Most compounds without a hit are left out; they make up all but 6.5% or so of the library.
Vaccinia Venus = qHTS for Stage-Specific Inhibitors of Vaccinia Orthopoxvirus: Venus Reporter Primary qHTS; AID 720580, 2013; 330,000 compounds, 0.46% hits; Potency, µM (doses to about 36.5 µM), actives largely listed as inhibitors; Vaccinia virus Venus reporter expression, fluorescence; calls by dose curve; tested in A549 cells; further: nearly all actives have a fitted effect of over 30% in size
VACV mCherry inh = qHTS for Stage-Specific Inhibitors of Vaccinia Orthopoxvirus: mCherry Reporter Primary qHTS. Vaccinia virus mCherry reporter infection, fluorescence. Potency, µM (doses to about 36.5 µM), actives largely listed as inhibitors. 310,000 compounds, 0.63% hits. AID 720579, 2013; calls by dose curve; tested in A549 cells; further: nearly all actives have a fitted effect of over 35% in size
Lassa entry inh = qHTS for Inhibitors of binding or entry into cells for Lassa Virus; Lassa virus pseudotype entry inhibition, cell reporter; Potency, µM (top dose mostly 37.9 µM), actives largely listed as inhibitors; 300,000 compounds, 1.2% hits; AID 540256, 2011; calls by dose curve; tested in HEK293 cells; further: nearly all actives have a fitted effect of over 50% in size
FMDV antiviral = High Throughput Screening for Foot and Mouth Disease Virus Antivirals. FMDV antiviral cell-based qHTS. Potency, µM (titrated, usually from 57.9 µM), actives largely listed as inhibitors. 410,000 compounds, 1.2% hits; calls by dose curve; tested in HEK293T cells; further: read-out not given here; nearly all actives have a fitted effect of over 45% in size
HCMV antiviral = qHTS Assay for inhibitors of the human cytomegalovirus (HCMV); activity change, negative = inhibition, % at 57.5 µM; HFF cells, HCMV-luciferase reporter, 72 h; stronger effect = lower value; 410,000 compounds, 4.5% hits; in the data active means activity change below about -60%; inconclusive means no clear call, values can overlap the other calls; inactive means above about -39%
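Human foreskin fibroblasts infected with luciferase-reporter HCMV at MOI 1 PFU/cell, compounds at two doses. Luciferase measured 72 h post infection; normalized to buffer-only basal and Salinomycin (10uM) controls.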
MARV entry inh = qHTS for inhibitors of binding or entry into cells for Marburg Virus; Marburg virus pseudotyped entry inhibition, cell reporter; Potency, µM (top dose mostly 37.8 µM), actives largely listed as inhibitors; 300,000 compounds, 1.8% hits; AID 540276, 2011; calls by dose curve; tested in HEK293 cells
A number is an active result.

Screening Cc1cc(=O)[nH]c(N/N=C/c2ccc(OC(=O)c3cccnc3)cc2)n1 returned Vaccinia Venus inactive, VACV mCherry inh inactive, Lassa entry inh inactive, FMDV antiviral inactive, HCMV antiviral -65 and MARV entry inh inactive.
For CCOc1cc(CNC(=O)NC2COc3ccccc3C2)cc(OCC)c1OCC (centres undefined) the results were Vaccinia Venus inactive, VACV mCherry inh inactive, Lassa entry inh inactive, FMDV antiviral inactive and HCMV antiviral inactive.
For Cn1c(CSCc2ccc(Cl)c(Cl)c2)n[nH]c1=S the results were Vaccinia Venus inactive, VACV mCherry inh inconclusive, Lassa entry inh inconclusive, FMDV antiviral inconclusive, HCMV antiviral -66.6 and MARV entry inh inactive.
For NC(=S)N/N=C/c1ccc(-c2cc(Cl)cc(Cl)c2)o1 the results were Vaccinia Venus inconclusive, Lassa entry inh inactive, FMDV antiviral inactive, HCMV antiviral inconclusive and MARV entry inh inactive.
Screening CCC(C(=O)NCCc1ccc(SC)cc1)n1nc(C)c2c(C)n(-c3ccc(C)cc3)nc2c1=O (centres undefined) returned Vaccinia Venus inconclusive, VACV mCherry inh inactive, Lassa entry inh inconclusive, FMDV antiviral inconclusive and HCMV antiviral -79.6.
`CCOc1ccc(-c2cc(C(=O)NCCc3ccc(OC)c(OC)c3)c3c(-c4ccc(F)cc4)[nH]nc3n2)cc1` gave Vaccinia Venus inconclusive, VACV mCherry inh inconclusive, Lassa entry inh inactive, FMDV antiviral inactive and HCMV antiviral -92.
Screening CCC(COC)NCc1cn(-c2ccc(OC)cc2)nc1-c1cccc(F)c1 (centres undefined) returned Vaccinia Venus inactive, VACV mCherry inh inactive, Lassa entry inh inconclusive, FMDV antiviral inconclusive, HCMV antiviral inconclusive and MARV entry inh 10µM.
`Cc1ccc(Sc2ccc(N3CCCC(C(=O)Nc4ccc(F)cc4F)C3)nn2)cc1` (centres undefined) gave Vaccinia Venus inactive, VACV mCherry inh inactive, Lassa entry inh 0.891µM, FMDV antiviral inactive, HCMV antiviral inactive and MARV entry inh inconclusive.
CC1(C(=O)NS(=O)(=O)c2ccc(Br)cc2)CCN1C(=O)C1(c2ccccc2)CC1 (centres undefined) was read as Vaccinia Venus inactive, VACV mCherry inh inactive, FMDV antiviral inactive and HCMV antiviral inactive.
For CCCSc1cc(NCCOC(C)=O)c([N+](=O)[O-])c2nonc12 the results were Vaccinia Venus inactive, VACV mCherry inh inactive, Lassa entry inh inactive, FMDV antiviral inactive, HCMV antiviral inactive and MARV entry inh inconclusive.
`O=C(N/N=C/c1ccc([N+](=O)[O-])cc1)c1cccc2cc[nH]c12` gave Lassa entry inh inactive, FMDV antiviral inactive, HCMV antiviral inactive and MARV entry inh inactive.
Cc1ccc(S(=O)(=O)N2CCCCC2)cc1NC(=O)c1nn(C)c(=O)c2ccccc12 was read as Vaccinia Venus inactive, VACV mCherry inh inactive, Lassa entry inh inactive, FMDV antiviral inactive, HCMV antiviral inactive and MARV entry inh inactive.
`CC(C)C(=O)N1CCC[C@@H]1c1noc2ccccc12` gave HCMV antiviral inactive.
For CC(NC(=O)C1CC12CCC2)c1ccccc1 (centres undefined) the results were Vaccinia Venus inactive, VACV mCherry inh inactive, Lassa entry inh inactive, FMDV antiviral inactive, HCMV antiviral -61.0 and MARV entry inh inactive.
Cc1cc(C)nc(Sc2nc(Nc3ccccc3)nc(Sc3nc(C)cc(C)n3)n2)n1 was read as Vaccinia Venus inconclusive, VACV mCherry inh inconclusive, Lassa entry inh inactive, FMDV antiviral inactive, HCMV antiviral -72 and MARV entry inh inconclusive.
`COc1ccc(/C=N/Nc2nnc(C)n2N)cc1OC(C)=O` gave Vaccinia Venus inconclusive, VACV mCherry inh 22.4µM, Lassa entry inh inconclusive, FMDV antiviral inactive, HCMV antiviral inactive and MARV entry inh inconclusive.
For COc1cccc(NS(=O)(=O)c2cc(-c3cnc(C4CC4)o3)ccc2C)c1 the results were Vaccinia Venus inconclusive, VACV mCherry inh inconclusive, Lassa entry inh inconclusive, FMDV antiviral inactive and HCMV antiviral -89.
For COc1ccc(C(CCNCc2ccc(N(C)C)cc2)c2ccccc2)cc1 (centres undefined) the results were Vaccinia Venus inactive, VACV mCherry inh inconclusive, Lassa entry inh inconclusive, FMDV antiviral inactive, HCMV antiviral inactive and MARV entry inh inconclusive.
CSc1ccc(C(=O)C2CCCN(Cc3cccn3-c3cccnc3)C2)cc1 (centres undefined) was read as Vaccinia Venus inactive, VACV mCherry inh inactive, Lassa entry inh inconclusive, FMDV antiviral inconclusive, HCMV antiviral inactive and MARV entry inh inconclusive.
CN1CCN(CCCNC(=O)Cn2c(-c3cccs3)cc3cc(Cl)ccc32)CC1 was read as Vaccinia Venus inactive, VACV mCherry inh inactive, Lassa entry inh inactive, FMDV antiviral inactive and HCMV antiviral -69.
For CC(=O)Nc1ccc(NC(=O)Cc2sc(-c3cccnc3)nc2-c2ccc(C)cc2)cc1 the results were Vaccinia Venus inactive, VACV mCherry inh inactive, Lassa entry inh inactive, FMDV antiviral inactive, HCMV antiviral inactive and MARV entry inh inconclusive.
Screening CSc1cccc(NC(=O)Nc2ccccc2)c1 returned Vaccinia Venus inactive, VACV mCherry inh inactive, Lassa entry inh inactive, FMDV antiviral inactive, HCMV antiviral inactive and MARV entry inh inactive.

High-throughput results as filed in PubChem BioAssay.
